Screening results from PubChem.
Only some compounds are listed: those with a hit (about 3.9% of all), similar ones and a draw of the others.
KKLEB tox: CF airway cell cytotoxicity counter-screen | KKLEB CF airway cells viability, ATPlite luminescence, overnight; hits give low values; cells stimulated with P. aeruginosa culture filtrate | activity change (cytotoxicity), % at 5 µM | AID 602141 | 360,000 tested, 0.36% active;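 active = corrected activity change at or below -50% at 5 µM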
CF NFkB inh: cystic fibrosis NF-kB activation inhibition | KKLEB NF-kB-GFP reporter, PAF-induced, GFP fluorescence overnight | inhibition, % at 5 µM | AID 588850 | 360,000 tested, 0.86% active;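 active = at least 50% inhibition at 5 µM, scaled per plate between neutral and stimulator controls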;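 also: PAF is a Pseudomonas aeruginosa culture filtrate used as stimulus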
TROY NFkB inh: inhibitors of TROY-dependent NF-kB signaling. Q293 LMP1-TROYcd NF-kB luciferase reporter, 4 h. 360,000 tested, 0.98% active. inhibition, % at 10 µM. AID 1347056;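 active = compounds whose plate-normalised and pattern-corrected inhibition of the luciferase reporter signal at the single screening dose is 50% or more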
TWEAK Fn14 block: inhibitors of TWEAK-Fn14 interaction signaling | TWEAK-stimulated Fn14 reporter cells, luciferase luminescence, 8 h | inhibition, % at 10 µM | 360,000 tested, 2% active | AID 1159606; in the data active = inhibition above about 50%
Peg3 prom inh: reduces Peg3 promoter-driven luciferase expression in HeLa; HeLa PEG-Prom luciferase reporter, luminescence, overnight; inhibition, % at 20 µM; 360,000 tested, 1.7% active; AID 588405;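 active = inhibition of at least 50% at 20 µM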
HIF-2a block: inhibitors of HIF-2a; inhibition, % at 18.8 µM; 360,000 tested, 0.72% active; 786-0 RCC cells HIF-2a reporter, luciferase luminescence, overnight;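 active = inhibition of the luminescence signal of 40% or more relative to plate controls, in a single-dose primary screen at 18.75 µM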
Large screens that a line does not name were inactive.

CN(Cc1c(C(=O)N/N=C/c2ccc(F)cc2)nnn1-c1nonc1N)C1CCCCC1	none
COc1ccc2c(=O)c(-c3ccc4c(c3)OCO4)coc2c1	TWEAK Fn14 block 70
O=C(CSC1=NCCS1)Nc1ccnc2ccccc12	TWEAK Fn14 block 52
Cc1cccc(N=C2NN=C(c3ccc4c(c3)OCCO4)CS2)c1	TROY NFkB inh 57, TWEAK Fn14 block 54
Cc1onc(-c2ccccc2Cl)c1C(=O)Nc1ccc(-c2cn3cccnc3n2)cc1	Peg3 prom inh 94
c1cncc(-c2nc(NCc3ccc4c(c3)OCO4)c3ccccc3n2)c1	none
Cc1ccc(OCC(O)Cn2c(=N)n(Cc3ccccc3)c3ccccc32)cc1 (stereo unspecified)	Peg3 prom inh 108
COc1ccc(/C(C)=N/NC(=O)c2nnn(-c3nonc3N)c2CN(C)c2ccccc2)cc1	none
N=c1c2c(-c3ccccc3)c(-c3ccccc3)n(Cc3ccco3)c2ncn1CCO	Peg3 prom inh 92.8
Cc1ccc2c(c1)N(CCCC(=O)NCCCN1CCCCC1)C(=O)CO2	TWEAK Fn14 block 64
CCOCC(=O)Nc1ccc(S(=O)(=O)N2CCC(c3nc4ccccc4[nH]3)CC2)cc1	none
Cc1ccc(S(=O)(=O)Nc2ccc(Cl)cc2)cc1NC(=O)Cn1cnc2c1c(=O)n(C)c(=O)n2C	TWEAK Fn14 block 88.9
O=C1/C(=C\c2ccccc2)CCC/C1=C/c1ccccc1	none
Cc1ccc(S(=O)(=O)N(C)c2cc(S(=O)(=O)N3CCOCC3)c(C)cc2C)cc1	none
Cc1cc(/C=C(\C#N)C(=O)NC2CCCCCC2)c(C)[nH]1	none
CCCN1CCC(N2CCCC(C(=O)O)C2)CC1 (stereo unspecified)	TWEAK Fn14 block 61.4
O=C1Nc2ccccc2C1Cc1ccccc1 (stereo unspecified)	none
CCN1CCN(c2ccc(S(=O)(=O)N3CCOCC3)cc2NC(=O)c2cccc([N+](=O)[O-])c2)CC1	none
O=C(Nc1nc2ccccc2[nH]1)C1CCCO1 (stereo unspecified)	none
c1ccc2c(c1)C1=NCCN1c1ccccc1-2	Peg3 prom inh 104
CC(=O)c1cccc(NS(=O)(=O)c2ccc(N/C=C/C(=O)c3ccc(F)cc3)cc2)c1	TWEAK Fn14 block 89
COc1cccc(/C=N/NC(=O)c2ccoc2C)c1O	none
N#Cc1nc(-c2ccco2)oc1NCCc1ccccc1	TWEAK Fn14 block 61.5 (no result: TROY NFkB inh)
COC(=O)c1nnn(-c2ccc(F)c(Cl)c2)c1C(=O)OC	none
COC(=O)c1sccc1NC(=O)Nc1ccc(C)cc1	none
CCCOc1ccc(N2C(=O)CC(NCCc3ccc(S(N)(=O)=O)cc3)C2=O)cc1 (stereo unspecified)	none
CCCc1ccc(OC(=O)c2ccc(O)cc2Cl)cc1	TROY NFkB inh 58
C=C(NC(C)=O)c1c(F)cccc1F	none
COc1ccc(OC)c(NC(=O)c2cc(-c3cc(Cl)ccc3O)n[nH]2)c1	TROY NFkB inh 51.2, TWEAK Fn14 block 54.8
O=C(NC1CC1)c1cccc2c1C(=O)c1ccc(N3CCC(Cc4ccccc4)CC3)cc1S2(=O)=O	TWEAK Fn14 block 63.5
Oc1ccc(N=Nc2ccc3c(c2)OCCO3)c2ncccc12	TROY NFkB inh 59.9, TWEAK Fn14 block 82.5
COc1cc(/C=C/C(=O)c2c(O)ccc3c(C)cc(=O)oc23)ccc1O	none
Cn1c2ccccc2c(=O)c2ccc(Cl)cc21	none
O=C(CNc1ccccc1)NNC1=NCCC1	none
O=C(Nc1cccc2ccccc12)N(CCO)C1CCS(=O)(=O)C1 (stereo unspecified)	TROY NFkB inh 51, TWEAK Fn14 block 64
Cc1cc(/C=N/NC(=O)c2cccc([N+](=O)[O-])c2)c(C)n1-c1ccc(Cl)cc1Cl	TWEAK Fn14 block 95.5 (no result: TROY NFkB inh)
CCn1cc(CN2CCCC(C(=O)Nc3cccc(-c4cc5ccccc5[nH]4)c3)C2)cn1 (stereo unspecified)	none
COC(=O)CNC(=O)c1cn(CC(C)C)c(=O)c2cc(OC)c(OC)cc12	none
Cc1ccc(NN2C(=O)C=C(c3ccccc3)C2=O)cc1	Peg3 prom inh 85
